High-throughput results as filed in PubChem BioAssay.
Hits are enriched below; roughly 19% of the tested compounds scored in any of these assays.
TDP1 cell noCPT = qHTS for Inhibitors of human tyrosyl-DNA phosphodiesterase 1 (TDP1): qHTS in cells in absence of CPT; AID 686978, 2013; Potency, µM (series often up to 46.2 µM), for the others: top-dose activity change, negative = growth inhibition, hits mostly inhibitors; DT40 Tdp1-/- hTDP1 cells, no CPT, ATP luminescence, 48 h; hit rate 15% among 420,000; also: potency is read from the fitted curve at half-maximal effect; nearly all actives have a fitted effect of over 55% in size
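Camptothecin absent (DMSO only). Human TDP1-complemented DT40 knockout cells, 400 cells/well, 37 °C for minimum 48 hr; ATP measured via CellTiter-Glo, 30 min dark incubation, luminescence.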
DT40 TDP1 CPT = growth inhibition of DT40 Tdp1-/-;hTDP1 cells with camptothecin (screen for TDP1 inhibitors). chicken DT40 Tdp1-/-;hTDP1 cells + 20 nM CPT, ATP luminescence, 48 h. Potency, µM (doses to about 46.2 µM), inactives show top-dose activity change, negative = growth inhibition, usual class: inhibitors. hit rate 12% among 420,000; also: potency is read from the fitted curve at half-maximal effect; nearly all actives have a fitted effect of over 55% in size
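Cell growth measured by CellTiter-Glo luminescence after a minimum 48 h, 37 C compound exposure with 20 nM CPT in Tdp1-knockout DT40 cells stably expressing hTDP1, seeded 400/well; qHTS titration format.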
IL-1B inflam inh = blocks inflammasome-driven IL-1 beta release; activity change, % at 57.5 µM; THP-1 LPS/ATP IL-1B secretion, AlphaLISA, 16 h; hits give low values; AID 743279; hit rate 4.7% among 360,000; in the data active = activity change below about -50%; inconclusive = mostly about -30% to -49%
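THP-1 cells pretreated 1 hr with compounds (up to 57.5 uM final), then stimulated with LPS (250 ng/mL final) plus ATP (1.25 mM final); secreted IL-1B measured by AlphaLISA after 16 hr, decreased signal indicating inhibition.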
uPA surface inh = inhibitors of cell surface uPA generation; cell surface uPA generation assay, qHTS; Potency, µM (top dose mostly 38.3 µM), without a hit: at the highest dose activity change, negative = inhibition, actives largely listed as inhibitors; hit rate 0.31% among 330,000; AID 540303; active = well fitted inhibition curve with a large enough effect; inconclusive = small, poorly fitted or top-dose-only effect; inactive = no such curve, though single readings can be large or run the other way; tested in mouse RAW 264.7 cells; also: potency is read from the fitted curve at half-maximal effect; nearly all actives have a fitted effect of over 55% in size
HT1080 IDH1KD tx = HT-1080 IDH1 knockdown cell toxicity (counter line); AID 686971; HT-1080 IDH1 knockdown viability, ATP luminescence, 48 h; Potency, µM (doses to about 46.1 µM), for the others: top-dose activity, negative = toxicity, hits mostly cytotoxic; hit rate 2% among 360,000;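 also: potency is read from the fitted curve at half-maximal effect; 0% = DMSO wells and -100% = cell-free medium wells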
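Assay cells: HT-1080 with IDH1 knockdown, 750 per well, RPMI/5% FBS. Exposure: 48 h at 37 °C following 2 h pre-incubation. Read: CellTiter-Glo luminescence; fitted concentration-response, curve class assigned.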
HT1080-NT tox = kills 2HG-producing HT-1080-NT fibrosarcoma cells. HT-1080-NT fibrosarcoma viability, CellTiter-Glo ATP luminescence, 48 h. Potency, µM (titrated, usually from 46.1 µM), for inactives: at the highest dose activity, negative = less viability, usual class: cytotoxic. hit rate 1.6% among 360,000. AID 686970;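 also: NT is the 2HG producing partner of a matched IDH1 knockdown line; potency is read from the fitted curve at half-maximal effect; 0% = DMSO-treated cells and -100% = media-only wells without cells; nearly all actives have a fitted effect of over 55% in size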
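Toxicity toward the 2HG-producing NT line was scored as %Activity, normalised to DMSO and no-cell wells, from CellTiter-Glo luminescence after 48 hours' treatment.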
* marks the source's active call; other numbers are inactive results; i = inactive; ? = inconclusive; / = not tested or not shown. Unless noted, calls follow the shape of the dose curve; as a rule, active = well fitted curve in the direction sought with a large enough effect; inconclusive = small, poorly fitted or top-dose-only effect, or another doubt; inactive = no such curve, though single readings can be large; an effect the other way counts as inactive or inconclusive. Unless noted, % is scaled to controls: 0 for no effect and ±100 for the full control effect.

SMILES | TDP1 cell noCPT | DT40 TDP1 CPT | IL-1B inflam inh | uPA surface inh | HT1080 IDH1KD tx | HT1080-NT tox
COc1ccc(C(=O)Nc2cc(NC(=O)c3ccco3)ccc2OC)cc1Cl | -4.2% | -2.6% | / | / | / | /
Cc1nn(C)c(C)c1CN(C)C(=O)c1cnn2c1NC(c1ccccc1)CC2C(F)(F)F (configuration not stated) | ? | ? | 44.5 | -11.5% | 5.5% | 1.5%
CC(C)(C)c1nn(-c2ccccc2)c2[nH]c(=O)c(CNCc3ccco3)cc12 | 23.1µM* | 20.6µM* | 29.2 | -5.1% | ? | -27.5%
CCOc1ccc(C2=NNC(c3cccs3)=Nc3ccc(OC)cc32)cc1 | -26.5% | -8.0% | -22.5 | 5.9% | -4.5% | -17.6%
CSc1nn(Cc2ccc(F)cc2)c(N)c1S(=O)(=O)c1ccc(Cl)cc1 | 16.4µM* | ? | / | / | / | /
Cc1ccccc1Cn1ccc(NC(=O)c2cnn3c2NC(c2ccccc2)CC3C(F)(F)F)n1 (configuration not stated) | ? | ? | -66.1* | / | ? | ?
Cc1ccc(NC(=O)c2cc(S(=O)(=O)N3CCc4ccccc43)cn2C)c(Cl)c1 | 11.6µM* | ? | / | / | / | /
Cc1cc(N2CCN(c3ccccc3)CC2)nc(-c2ccccc2)n1 | 10.3µM* | 23.1µM* | -8.0 | 9.9% | -22.0% | -1.9%
Clc1ccc2c(NCc3cccs3)ncnc2c1 | 20.6µM* | 13µM* | 50.4 | -20.1% | -7.6% | -4.0%
COc1ccc(C(=O)NNC(=O)C2CCN(S(=O)(=O)c3ccc(C)cc3)CC2)cc1 | -1.5% | -0.1% | -13.4 | -1.4% | 18.1% | 19.0%
COCCCN(C(=O)c1ccccc1F)c1nc(-c2ccc(OC)cc2)cs1 | ? | ? | -17.3 | -9.5% | -12.2% | -9.2%
COc1ccccc1/C=C/C1(C(=O)NC2CCCC2)CC(=O)N1c1ccccc1 (configuration not stated) | 7.31µM* | 6.51µM* | 97.4 | 2.82µM* | ? | 16.4µM*
CCOc1ccccc1NC1=C(OC)C(=O)C(Nc2ccccc2OCC)=C(OC)C1=O | ? | 0.3% | -1.6 | 3.6% | 29.2% | 4.8%
CC(=O)c1cccc(CN2CCC(CO)(CCOc3ccccc3)CC2)c1 | 0.5% | -3.3% | 2.2 | -22.2% | -0.6% | -2.2%
COc1ccccc1/C=C\C(=O)NCC(=O)N/N=C/c1ccc(O)cc1O | ? | ? | 71.3 | 0.9% | 9.2µM* | ?
COc1cc2c(cc1OC)C(COc1ccccc1OC)N(C(=O)c1ccccc1OC)CC2 (configuration not stated) | 18.4µM* | ? | / | / | / | /
CSCCC(NS(=O)(=O)c1ccccc1)C(=O)OCc1cc(=O)oc2cc(O)ccc12 (configuration not stated) | ? | ? | 4.1 | 8.9% | -7.6% | -3.5%
O=CNc1cc(-c2ccc(C(=O)NC3CC3)cc2)cn2c(-c3ccccc3)cnc12 | 7.31µM* | 10.3µM* | ? | / | 5.8µM* | 6.51µM*
COc1cccc(N2CCN(C(=O)Cn3ncc4c(=O)oc5ccccc5c43)CC2)c1 | 18.4µM* | 16.4µM* | / | / | / | /
CN(CCc1ccccc1)C(=O)c1ccc(NC(=O)Cc2ccc(NC(=O)C3CCN(C(=O)C4CCCC4)CC3)cc2)cc1 | 23.1µM* | 16.4µM* | ? | -6.7% | ? | -23.2%
CN(C)C(=O)C(OC(=O)c1ccc2c(c1)CCCC2)c1ccccc1 (configuration not stated) | 20.6µM* | ? | -6.7 | 1.2% | -6.4% | -3.2%
Cc1cc(Br)ccc1NC(=O)CNC(=O)CNc1cccc([N+](=O)[O-])c1 | ? | 20.6µM* | -24.2 | 10.5% | -17.2% | -10.2%
CC(C)C(=O)Nc1nnc(SCC(=O)NC2CCCC2)s1 | 2.6% | 2.0% | 5.0 | 0.1% | 10.9% | 10.1%
O=C(NCCCN1CCOCC1)c1ccc2ccccc2c1 | ? | 7.6% | 1.6 | 1.5% | 1.1% | -1.7%
COc1ccccc1N1CCN(CCCN=C2CC(=O)N(C)C(=O)N2C)CC1 | 19.8% | 2.5% | 18.9 | 0.4% | 19.2% | 40.8%
SMILES | TDP1 cell noCPT | DT40 TDP1 CPT | IL-1B inflam inh | uPA surface inh | HT1080 IDH1KD tx | HT1080-NT tox
Nc1cc(=O)[nH]c(SCC(=O)N2CCCc3ccccc32)n1 | 6.9% | -14.6% | 14.2 | -1.9% | -9.4% | -11.6%
Cn1c(=O)[nH]c(=O)c2c1nc(CN1CCN(c3cccc(Cl)c3)CC1)n2CCCc1ccccc1 | ? | ? | -12.8 | -6.1% | -2.3% | -0.9%
N[C@H](C(=O)O)c1nn[nH]n1 | -8.9% | -9.8% | / | / | / | /
Cc1nnc(N/N=C/c2ccc(-c3ccc(Br)cc3)o2)n1N | ? | ? | 0.0 | -10.7% | ? | ?
COc1ccc(S(=O)(=O)N2CCOCC2)cc1NC(=O)CC(C)c1ccccc1 (configuration not stated) | 20.6µM* | -25.4% | -6.8 | 14.3% | 3.8% | -5.0%
COC(=O)c1cc(NC(=O)CN(C)C2CCS(=O)(=O)C2)cc(C(=O)OC)c1 (configuration not stated) | -13.0% | -13.3% | -18.9 | 1.7% | -2.5% | -0.4%
Cc1ccc2c(=O)cc(C(=O)Nc3sc4c(c3C(=O)NCc3ccco3)CCC4)oc2c1 | -22.4% | -6.0% | / | / | / | /
Cc1ccc(C)c(-n2ccnc2SCC(=O)Nc2cccc(S(=O)(=O)NC3=NCCC3)c2)c1 | -16.9% | -17.5% | 4.9 | 7.8% | 1.2% | 1.0%
CCc1nc2c(OCC(=O)C(C)(C)C)cccn2c1N(C=O)Cc1ccccc1 | -5.6% | -2.5% | 25.7 | / | 10.4% | 11.8%
COc1ccc(CC(=O)NNC(=O)c2ccco2)cc1 | 11.4% | -1.0% | 7.0 | -1.2% | 9.8% | 1.6%
Cc1c(CN(C)C)c2c(n1Cc1ccccc1)C(=O)c1ccc(Br)cc1-2 | ? | ? | -68.2* | -4.6% | ? | 18.4µM*
COc1cccc2[nH]c3c(N4CCC(C)CC4)ncnc3c12 | 18.4µM* | 25.9µM* | -52.2* | / | -18.7% | -5.6%
COc1ccc2[nH]c(=O)c(CNc3cccc(C)c3)cc2c1 | 11.6µM* | 13µM* | 15.4 | -4.9% | -13.2% | 0.7%
O=C(CSc1ncnc2nc[nH]c12)N1CCN(c2ccc(Cl)cc2)CC1 | 13µM* | 23.1µM* | -1.9 | / | -26.3% | ?
COc1ccc(N2C(=O)CC(NNc3ncc(Cl)cc3Cl)C2=O)cc1 (configuration not stated) | 14.6µM* | 14.6µM* | 17.8 | 2.6% | -8.8% | -4.9%
CCC1CCCCN1C(=O)COC(=O)c1cncc(Br)c1 (configuration not stated) | 5.2% | -2.0% | -1.9 | / | 5.4% | 9.6%
COc1ccc(C(=O)N2CCN(c3ncccn3)CC2)cc1 | 1.3% | -5.5% | -5.9 | 8.6% | 1.7% | 1.0%
